Assay outcomes from PubChem.
ROS inducer: cancer cell ROS induction; U2OS ROS induction, H2DCF-DA fluorescence; hit rate 2% among 46,000; AID 624156; ROS induction (% of piperlongumine), % at 10 µM; in the data active = ROS induction above about 79%, passing the limit was not always enough;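 note: 0% = DMSO vehicle median and 100% = reference compound median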
YB-1 expression: YB-1 expression inhibition. AID 434959. hit rate 0.37% among 30,000. delta delta Cp (YB-1 minus CDIP) (test concentration not listed). U2OS, qRT-PCR YB-1 vs CDIP delta delta Cp, 16 h; active compounds read high; zero = DMSO, each unit about twofold;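 active = delta delta Cp rounded down to an integer at or above 3, about 3 SD of DMSO wells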;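 note: higher means less YB-1 transcript or more CDIP transcript relative to DMSO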
Numbers without * were called inactive; / = no result given. The list is not random: actives were taken first. Their share in the collection is about 2.3%.

SMILES | ROS inducer | YB-1 expression
CCOC(=O)N1CCC(n2c(SCC(=O)NC(C)CC)nc3ccccc3c2=O)CC1 (stereo not drawn) | 6.7 | /
S=C(Nc1ccccc1)N1CCC(c2ccccc2)=N1 | -4.2 | /
CCOC(=O)c1cnc2c(cnn2CC)c1NN=C(C)C | 6.7 | 4.91*
COc1ccc2c(c1)c(=O)oc1cc(OC(C)C)ccc12 | 114.2* | -0.0167
CCc1ccc(NC(=O)c2ccc3c(c2)OCO3)cc1 | -8.5 | /
Cc1ccc2nc(C3CCCCC3)oc2c1 | -5.4 | /
O=C(NCCS(=O)(=O)Cc1ccc(F)cc1)c1c(F)cccc1Cl | -9.1 | /
CSc1nc2cc(Oc3ccc4ccccc4c3)c(Cl)cc2[nH]1 | 2.3 | /
CSc1sc(C(=O)Sc2ccccc2)c2c1S(=O)(=O)N(C)c1ccccc1-2 | 3.3 | 0.177
O=C(O)C1[C@H]2C[C@H]3c4[nH]c5ccccc5c4CCN3C[C@@H]2CC[C@@H]1O (stereo partly drawn) | 33.7 | /
COc1ccc(-c2c(C)nn3c(N4CCC(C)CC4)cc(C)nc23)cc1OC | 92.7* | /
COc1ccc(S(=O)(=O)Nc2cccc3c2O[C@H](CN(C)Cc2ccc(Oc4ccccc4)cc2)[C@@H](C)CN([C@H](C)CO)C3=O)cc1 | 96.5* | -0.237
OC(CSc1ncnc2nc[nH]c12)c1ccc(Cl)cc1 (stereo not drawn) | -8.5 | /
O=c1nc2c(-c3ccc(Cl)cc3)n[nH]n2c2ccccc12 | -7.2 | /
CC(C)(C)c1ccc(CSCc2nc3ccccc3[nH]2)cc1 | -6.0 | /
Cc1cc(C(=O)Nc2cccc3c2O[C@@H](CN(C)Cc2ccccc2)[C@@H](C)CN([C@H](C)CO)C3=O)n(C)n1 | -0.6 | 0.0378
N#CC(C#N)=C(Nc1ccccc1Cl)SCc1cccc(F)c1 | 3.2 | 0.184
CCCc1nn(C)c2c(=O)[nH]c(-c3cc(S(=O)(=O)N4CCN(C)CC4)ccc3OCC)nc12 | 5.2 | -0.0425
CCOC(=O)c1cccc(NC(=O)Cn2ncc3c(C)n(Cc4ccc(F)cc4)c(C)c3c2=O)c1 | 2.0 | /
C[C@@H]1CN([C@@H](C)CO)C(=O)Cc2cc(NC(=O)Nc3ccccc3)ccc2O[C@@H]1CN(C)CC1CCCCC1 | 94.5* | 0.385
Cc1ccc(C(=O)CN(Cc2ccccc2)c2ccccc2)cc1 | 1.1 | /
COc1cc(C(=O)OC[C@@]2(O)CO[C@H](OC3C(CO)OC(Oc4cc(OC)c(OC)c(OC)c4)C(O)C3O)[C@@H]2O)cc(OC)c1O (stereo partly drawn) | -1.5 | 0.0368
CCc1ccc2c(c1)=C(c1sc(N)nc1O)C(=O)N=2 | 1.6 | -0.276
O=C(c1cncc(NS(=O)(=O)c2ccc(Cl)cc2)c1)N1CCCc2ccccc21 | 4.0 | /
NC(=O)CCN1C(=O)c2ccccc2C1=O | 3.7 | /
SMILES | ROS inducer | YB-1 expression
CCOc1cccc2cc(C(=O)Nc3nccs3)c(=Nc3ccc(C)c(C)c3)oc12 | 16.7 | /
C[C@H](CO)N1C[C@H](C)[C@@H](CN(C)Cc2ccc(Oc3ccccc3)cc2)Oc2c(NS(=O)(=O)c3ccc(Cl)cc3)cccc2C1=O | 112.3* | -0.22
C[C@@H]1CN([C@H](C)CO)C(=O)c2cccc(NC(=O)c3nc4ccccc4s3)c2O[C@H]1CN(C)Cc1ccc(C(=O)Nc2ccccc2N)cc1 | 149.9* | -0.272
COc1ccc(CN(C)C[C@@H]2Oc3ccc(NC(=O)CCN4CCOCC4)cc3CC(=O)N([C@H](C)CO)C[C@H]2C)cc1 | 120.9* | 0.2
C[C@@H]1CN([C@@H](C)CO)C(=O)c2cc(NC(=O)Nc3ccc4c(c3)OCO4)ccc2O[C@H]1CN(C)Cc1ccc(C(F)(F)F)cc1 | 6.4 | 0.0721
C[C@@H]1CCCCO[C@H](CN(C)C(=O)CCCN(C)C)[C@@H](C)CN([C@H](C)CO)C(=O)c2cc(NS(=O)(=O)c3ccc(Cl)cc3)ccc2O1 | 99.4* | 0.126
C[C@@H]1CCCCO[C@H](CN(C)S(=O)(=O)c2ccccc2)[C@@H](C)CN([C@H](C)CO)C(=O)c2cc(NC(=O)Nc3ccc(C(F)(F)F)cc3)ccc2O1 | 80.0* | 0.0635
C[C@@H]1CN([C@@H](C)CO)C(=O)c2cc(NC(=O)Cc3ccccc3)ccc2O[C@H]1CN(C)C(=O)Nc1ccc(C(F)(F)F)cc1 | 9.1 | -0.313
COc1ccc(CN(C)C[C@@H]2Oc3ccc(NC(=O)c4ccncc4)cc3C(=O)N([C@H](C)CO)C[C@H]2C)cc1 | 149.3* | -0.295
CC(C)(C)c1ccc(NC(=O)c2ccc(N3C(=O)CSCC3=O)cc2)cc1 | 150.0* | /
